# Results: the supplement of paper PMC3545927
# This is one part of the list. How many sequences the whole screen found active is unknown.
# B1: HC2370 (peptide)
# chain: CAEVPCHVPSAGNASASA
# B2: HC873 (peptide)
# chain: CAVIPTSGDVAGNASASA
# B3: HC467 (peptide)
# chain: CAYRLWHYPCAGNASASA
# B4: HC86 (peptide)
# chain: CAVVCFSMSYAGNASASA
# B5: HC2284 (peptide)
# chain: CADIEVVTSTAGNASASA
# B6: HC463 (peptide)
# chain: CAPRCLVDYPAGNASASA
# B7: HC1751 (peptide)
# chain: CAMEECSQDLAGNASASA
# B8: HC2567 (peptide)
# chain: CASTPCSAHFAGNASASA
# B9: FS-2196 (peptide)
# chain: CARVKKSPPEAGNASASA
# B10: FS-1871 (peptide)
# chain: CARVKKEWEEAGNASASA
# B11: HC1003 (peptide)
# chain: CARVVLSGKPAGNASASA
# B12: HC678 (peptide)
# chain: CAQTRGLLGCAGNASASA
# B13: HC1247 (peptide)
# chain: CASMLTDPSHAGNASASA
# B14: FS-1845 (peptide)
# chain: CADFERSRAFAGNASASA
# B15: FS-3192 (peptide)
# chain: CARKKRKPEEAGNASASA
# B16: FS-2267 (peptide)
# chain: CARKKRKAAPAGNASASA
# B17: FS-2966 (peptide)
# chain: CARKKRMAKYAGNASASA
# B18: FS-3191 (peptide)
# chain: CARKKRKIKEAGNASASA
# B19: FS-2663 (peptide)
# chain: CARFKRSAQFAGNASASA
# B20: FS-2965 (peptide)
# chain: CARKKRLISYAGNASASA
# B21: HC309 (peptide)
# chain: CARHWTTQGCAGNASASA
# B22: HC26 (peptide)
# chain: CAMEECFQHLAGNASASA
# B23: HC1086 (peptide)
# chain: CAILAGYGAGAGNASASA
# B24: FS-2981 (peptide)
# chain: CARKSRPNASAGNASASA
# B25: FS-3195 (peptide)
# chain: CARKSRSKSKAGNASASA
# B26: FS-2269 (peptide)
# chain: CARKKRQVPYAGNASASA
# B27: FS-1958 (peptide)
# chain: CARKKRSQTYAGNASASA
# B28: FS-1957 (peptide)
# chain: CARKKRSEYYAGNASASA
# B29: FS-3224 (peptide)
# chain: CARKSRSPHNAGNASASA
# B30: HC302 (peptide)
# chain: CASVFLVGQLAGNASASA
# B31: CS5 (peptide)
# chain: CAGDEVDGAGAGNASASA
# B32: HC1343 (peptide)
# chain: CATTTSSEPAAGNASASA
# B33: HC2025 (peptide)
# chain: CAVVLCSMSYAGNASASA
# B34: HC777 (peptide)
# chain: CAGSGKSTKVAGNASASA
# B35: HC808 (peptide)
# chain: CATYGKFLADAGNASASA
# B36: HC1461 (peptide)
# chain: CAKLPLAVMGAGNASASA
# B37: HC1616 (peptide)
# chain: CAKLGVPPLRAGNASASA
# B38: FS-2878 (peptide)
# chain: CAQKKRSAQYAGNASASA
# B39: FS-1827 (peptide)
# chain: CARKKRISANAGNASASA
# B40: FS-2036 (peptide)
# chain: CARKKRSAQNAGNASASA
# B41: FS-3104 (peptide)
# chain: CARTGRQVLGAGNASASA
# B42: FS-1374 (peptide)
# chain: CALTARFRRGAGNASASA
# B43: FS-883 (peptide)
# chain: CATREAFRRGAGNASASA
# B44: FS-1483 (peptide)
# chain: CARTDRCRRGAGNASASA
# B45: FS-250 (peptide)
# chain: CAIHARFRRGAGNASASA
# Target: furin, P09958
# Sequence (P09958 whole entry): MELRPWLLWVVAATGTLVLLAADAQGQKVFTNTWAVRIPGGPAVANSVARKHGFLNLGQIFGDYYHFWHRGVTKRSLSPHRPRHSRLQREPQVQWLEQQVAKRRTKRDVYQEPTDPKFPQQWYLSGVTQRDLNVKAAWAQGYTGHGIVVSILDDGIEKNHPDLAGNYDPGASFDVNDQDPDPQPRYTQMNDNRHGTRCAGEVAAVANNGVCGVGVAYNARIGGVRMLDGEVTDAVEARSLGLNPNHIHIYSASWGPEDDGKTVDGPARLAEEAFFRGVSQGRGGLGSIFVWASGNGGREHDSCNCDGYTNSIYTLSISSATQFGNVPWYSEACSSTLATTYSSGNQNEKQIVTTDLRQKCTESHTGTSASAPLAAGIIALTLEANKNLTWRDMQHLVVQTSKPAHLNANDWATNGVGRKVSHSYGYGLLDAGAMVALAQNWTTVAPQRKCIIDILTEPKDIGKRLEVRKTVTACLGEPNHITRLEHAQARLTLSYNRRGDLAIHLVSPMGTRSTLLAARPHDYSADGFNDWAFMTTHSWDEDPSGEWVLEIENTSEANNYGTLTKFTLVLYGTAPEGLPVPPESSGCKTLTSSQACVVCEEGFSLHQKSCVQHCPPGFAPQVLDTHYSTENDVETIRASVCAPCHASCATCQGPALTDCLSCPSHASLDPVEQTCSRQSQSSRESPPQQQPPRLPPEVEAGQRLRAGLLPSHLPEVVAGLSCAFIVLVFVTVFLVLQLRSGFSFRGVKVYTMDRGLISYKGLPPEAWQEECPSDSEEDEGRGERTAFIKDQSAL
# Assay: furin cleavage Z-score vs untreated control; higher = more cleavage, active = 3.5 or more, inactive = 1 or less, 8 variable residues between constant flanks
# Summary of the method: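 The cleavage Z-score is the log read count relative to furin-free reactions, lowess-adjusted and scaled by median absolute deviation. Counts came from sequencing DNA released from bead-bound 8-mer peptide–cDNA fusions after digestion with purified furin for 7.5, 15 or 30 min.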
# 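Note: purified furin at 1:10 enzyme:substrate in 50 mM HEPES pH 7.5.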
Sequence,furin cleavage Z-score (7.5 min),furin cleavage Z-score (15 min),furin cleavage Z-score (30 min)
B1,-0.196 (inactive),0.881 (inactive),0.0659 (inactive)
B2,-1.48 (inactive),-0.378 (inactive),1.84
B3,0.186 (inactive),0.568 (inactive),0.0366 (inactive)
B4,-0.132 (inactive),1.31,0.28 (inactive)
B5,-0.624 (inactive),-0.333 (inactive),-1.16 (inactive)
B6,0.288 (inactive),-0.558 (inactive),-0.868 (inactive)
B7,-0.0304 (inactive),-0.261 (inactive),0.894 (inactive)
B8,1.04,-0.481 (inactive),1.8
B9,3.38,4.49 (active),5.53 (active)
B10,-0.778 (inactive),-0.527 (inactive),-1.03 (inactive)
B11,-0.899 (inactive),-0.703 (inactive),-0.908 (inactive)
B12,0.117 (inactive),-0.157 (inactive),-0.705 (inactive)
B13,0.787 (inactive),1.14,0.981 (inactive)
B14,-0.875 (inactive),-0.501 (inactive),-0.616 (inactive)
B15,0.523 (inactive),1.22,1.86
B16,5.91 (active),5.87 (active),5.5 (active)
B17,5.67 (active),7.97 (active),8.42 (active)
B18,-0.575 (inactive),-0.156 (inactive),2.36
B19,9.02 (active),10 (active),9.39 (active)
B20,0.348 (inactive),3.83 (active),6.5 (active)
B21,0.306 (inactive),-0.845 (inactive),0.176 (inactive)
B22,0.765 (inactive),1.72,1.22
B23,-0.899 (inactive),-0.697 (inactive),-0.69 (inactive)

Sequence,furin cleavage Z-score (7.5 min),furin cleavage Z-score (15 min),furin cleavage Z-score (30 min)
B24,0.905 (inactive),-0.37 (inactive),-0.749 (inactive)
B25,1.71,0.576 (inactive),0.352 (inactive)
B26,7.32 (active),7.2 (active),5.84 (active)
B27,8.08 (active),10.2 (active),9.02 (active)
B28,5.84 (active),8.3 (active),8.52 (active)
B29,7.07 (active),8.27 (active),8.28 (active)
B30,-1.01 (inactive),0.196 (inactive),-1.15 (inactive)
B31,-1.72 (inactive),-1.16 (inactive),-2.65 (inactive)
B32,0.91 (inactive),0.314 (inactive),0.501 (inactive)
B33,-0.0785 (inactive),0.317 (inactive),-1.45 (inactive)
B34,-0.846 (inactive),-1.25 (inactive),-0.383 (inactive)
B35,-0.371 (inactive),0.314 (inactive),-0.318 (inactive)
B36,-1.04 (inactive),0.392 (inactive),-1.13 (inactive)
B37,-0.0832 (inactive),-1.53 (inactive),0.294 (inactive)
B38,0.0672 (inactive),0.984 (inactive),2.02
B39,0.255 (inactive),0.21 (inactive),-0.0863 (inactive)
B40,11.7 (active),14 (active),8.93 (active)
B41,0.169 (inactive),-0.821 (inactive),-1.11 (inactive)
B42,10.8 (active),12 (active),9.56 (active)
B43,-0.796 (inactive),-0.878 (inactive),-1.14 (inactive)
B44,7.57 (active),8.52 (active),8.04 (active)
B45,11.1 (active),12.1 (active),9.69 (active)
